Compound activity: PubChem BioAssay, National Center for Advancing Translational Sciences (NCATS)
Compounds with a hit are over-represented: about 4.3% of the library has one in this group of screens.
uPA surface inh – blocks generation of uPA at the cell surface; cell surface uPA generation assay, qHTS; AID 540303; hit rate 0.31% among 330,000; Potency, µM (series often up to 38.3 µM), without a hit: at the highest dose activity change, negative = inhibition, most hits filed as inhibitors; active means well fitted inhibition curve with a large enough effect; inconclusive means small, poorly fitted or top-dose-only effect; inactive means no such curve, though single readings can be large or run the other way; tested in mouse RAW 264.7 cells; further: potency means the concentration at half of the fitted maximal effect; on the % scale 0 is the no-effect control and ±100 the full control effect; nearly all actives have a fitted effect of over 55% in size
MCF10A rereplic – induces DNA re-replication in MCF 10a normal breast cells; hit rate 2.9% among 350,000; MCF 10A DNA re-replication, Hoechst nuclear intensity, 48 h; Potency, µM (titrated, usually from 46.1 µM), for the others: at the top dose activity, positive = re-replication, most hits filed as activators; AID 624296; further: potency means the concentration at half of the fitted maximal effect; % of control where 0% means no effect; nearly all actives have a fitted effect of over 50% in size
Giardia killer – Giardia lamblia killing; Giardia lamblia trophozoite viability; activity change, % at 7.66 µM, hits read low; hit rate 0.15% among 340,000; AID 540267; in the data active means activity change below about -80%; inconclusive means between about -30% and that limit;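 further: parasites exposed to compound for two days anaerobically before the ATP read; on the % scale 0 is the no-effect control and ±100 the full control effect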
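Luminescence from cellular ATP indicates surviving trophozoites (100 cells/well) following 48 hrs anaerobic compound treatment at 37 deg C; signal develops 15-30 min at room temperature.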
SW480 rereplic – DNA re-replication induction in SW480 cells | SW480 DNA re-replication, Hoechst DNA content imaging, 48 h | Potency, µM (top dose mostly 46.1 µM), for inactives: at the top dose re-replication activation, usual class: activators | hit rate 1.8% among 340,000; further: potency means the concentration at half of the fitted maximal effect; % of control where 0% means no effect; nearly all actives have a fitted effect of over 55% in size
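Cells (250 per well) received 23 nL compound or DMSO by pin tool and were kept 48 hr at 37 C, 5% CO2. Nuclei were then stained with Hoechst for 40 min and scanned for DNA content.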
An asterisk follows results filed as active. Unless noted, the call rests on the fitted dose curve; in most records, active means well fitted activation curve with a large enough effect; inconclusive means small, poorly fitted or top-dose-only effect; inactive means no such curve, though single readings can be large or run the other way.

How did O=C(/C=C/c1ccc(Cl)cc1Cl)c1ccc[nH]1 do in these assays?
uPA surface inh: -25%; MCF10A rereplic: 117%; Giardia killer: -18; SW480 rereplic: inconclusive

What do the screens show for `CCOC(=O)C1CCN(C(=O)c2cccc(S(=O)(=O)N3CCCc4ccccc43)c2)CC1`?
uPA surface inh: -4%; MCF10A rereplic: 22%; Giardia killer: -10; SW480 rereplic: -84%

Results for COc1ccc(C(=O)NCCS(=O)(=O)N2CCN(C(=O)c3ccco3)CC2)cc1 ?
uPA surface inh: 0%; MCF10A rereplic: 1%; Giardia killer: -4; SW480 rereplic: 4.1µM*

What do the screens show for `COc1ccc(OC)c(-c2nn(-c3ccccc3)cc2C(=O)NCC(c2ccco2)N2CCCC2)c1` (stereo unspecified)?
uPA surface inh: -8%; MCF10A rereplic: 3%; Giardia killer: 6; SW480 rereplic: -7%

Results for CC(=O)Nc1cccc(OCc2cnc(Cl)s2)c1 ?
uPA surface inh: 14%; MCF10A rereplic: 0.15µM*; Giardia killer: 10; SW480 rereplic: 13%

What do the screens show for `CCOC(=O)c1ccc(Nc2cc(C)nc(-c3ccccc3)n2)cc1`?
uPA surface inh: 5µM*; MCF10A rereplic: inconclusive; Giardia killer: -10; SW480 rereplic: inconclusive

Results for COc1cccc(C(=O)Nc2ccc(N3CCN(C(=O)c4cccs4)CC3)cc2)c1 ?
uPA surface inh: inconclusive; MCF10A rereplic: 13µM*; Giardia killer: -8; SW480 rereplic: 5.8µM*

How did C=CCn1c(SCC(=O)Nc2ccccc2OC)nnc1-c1ccccn1 do in these assays?
uPA surface inh: -9%; MCF10A rereplic: inconclusive; Giardia killer: 6; SW480 rereplic: 18µM*

How did c1csc(-c2nc(N3CCN(Cc4ccc5c(c4)OCCO5)CC3)c3ccccc3n2)c1 do in these assays?
Giardia killer: 25

Results for Cc1cc(C)c(OCC(=O)Nc2nnc(C3CC3)s2)c(C)c1 ?
uPA surface inh: -4%; MCF10A rereplic: 0%; Giardia killer: 4; SW480 rereplic: 1%

How did COc1cccc(N2C(=O)CC(N3CCN(S(=O)(=O)c4ccccc4[N+](=O)[O-])CC3)C2=O)c1 (stereo unspecified) do in these assays?
uPA surface inh: -6%; MCF10A rereplic: 4%; Giardia killer: 17; SW480 rereplic: 29%

Results for COc1cccc2c(SCC(=O)N/N=C/c3ccc(O)cc3O)cc(C)nc12 ?
uPA surface inh: -12%; MCF10A rereplic: 15µM*; Giardia killer: -4; SW480 rereplic: 7.3µM*

Results for Cc1ccc(S(=O)(=O)N2CCCCC2)cc1C(=O)OC(C)C(=O)NC1CCCCC1C (stereo unspecified) ?
uPA surface inh: -1%; MCF10A rereplic: 0%; Giardia killer: 10; SW480 rereplic: 0%

What do the screens show for `COc1ccc(/C=C/c2nc(-c3ccccc3)cc(=O)[nH]2)cc1`?
uPA surface inh: 2%; MCF10A rereplic: inconclusive; Giardia killer: 3; SW480 rereplic: inconclusive

How did N#Cc1c(-c2ccc(Cl)cc2)c2c([nH]c1=O)-c1ccccc1OC2 do in these assays?
uPA surface inh: 0%; MCF10A rereplic: 1.8µM*; Giardia killer: 3; SW480 rereplic: 5.8µM*

Results for O=C(O)c1ccc(S(=O)(=O)N2CCC(NC(=O)C3CCCCC3)CC2)cc1 ?
uPA surface inh: 4%; MCF10A rereplic: 3%; Giardia killer: -12; SW480 rereplic: -11%

How did O=C(NCCc1nc2ccccc2n1CCOc1ccc2ccccc2c1)C1CCCCC1 do in these assays?
Giardia killer: 1

Results for Cc1ccc2nc(N3C(=O)C(O)=C(C(=O)c4ccco4)C3c3ccc(C)o3)sc2c1 (stereo unspecified) ?
uPA surface inh: -4%; MCF10A rereplic: 21µM*; Giardia killer: -1; SW480 rereplic: inconclusive

Results for COc1ccc(-c2cc3c(=O)n(CC(=O)NCCCN4CCN(Cc5ccccc5)CC4)ncn3n2)cc1 ?
uPA surface inh: inconclusive; MCF10A rereplic: -6%; Giardia killer: -16; SW480 rereplic: -10%

How did O=C(CNC(=O)c1ccccc1)N/N=C/c1ccc([N+](=O)[O-])s1 do in these assays?
uPA surface inh: -18%; MCF10A rereplic: inconclusive; Giardia killer: -24; SW480 rereplic: inconclusive

What do the screens show for `Fc1ccc(CNC(=S)Nc2cccc(Cl)c2)cc1`?
uPA surface inh: -5%; MCF10A rereplic: 16µM*; Giardia killer: 13; SW480 rereplic: 5%

What do the screens show for `C#CCn1c(=NC(=O)c2ccc(Cl)s2)sc2cccc(OC)c21`?
uPA surface inh: 0%; MCF10A rereplic: 18µM*; Giardia killer: -23; SW480 rereplic: 11%
